Measurements: the supplement of paper PMC13380429
Unmarked numbers belong to inactive results.

System: Vero E6 infected with SARS-CoV-2
Assay: inhibition of SARS-CoV-2 cytopathic effect; higher = more antiviral protection, active = above 15
Conditions: 48 h

Row | SMILES | inhibition of SARS-CoV-2 cytopathic effect (1 nM) | inhibition of SARS-CoV-2 cytopathic effect (8.33 nM) | inhibition of SARS-CoV-2 cytopathic effect (100 nM) | inhibition of SARS-CoV-2 cytopathic effect (833.33 nM) | inhibition of SARS-CoV-2 cytopathic effect (10000 nM)
1 | C[C@H](N)[C@H](O)c1ccc(O)c(O)c1 [levonordefrin] | -3.75% | 0.14% | -1.88% | 1.27% | -2.48%
2 | COc1ccccc1N1CCN(CCCNc2cc(=O)n(C)c(=O)n2C)CC1 [urapidil] | 0.14% | -1.36% | -0.45% | 2.04% | -0.1%
3 | NCCCCN [putrescine] | 2.4% | 3.44% | -0.12% | 4.47% | 0.82%
4 | CN1CCC(=C2c3ccccc3C=Cc3ccccc32)CC1 [cyproheptadine] | 1.35% | -0.26% | -1.02% | -0.75% | -4.89%
5 | COc1ccc(C2C(=O)c3ccccc3C2=O)cc1 [anisindione] | 0.46% | 1.92% | 2.19% | -3.04% | -1.46%
6 | CCC(=O)c1ccc(OCC(O)CN2CCN(c3ccccc3)CC2)cc1 (stereo not given) [centpropazine] | -4.09% | -0.61% | -2.65% | -0.96% | -0.58%
7 | CC(C)C[C@H](NC(=O)[C@H](CCCCN)NC(=O)[C@H](CCCNC(=N)N)NC(=O)[C@H](C)NC(=O)[C@H](CO)NC(=O)[C@H](CCCCN)NC(=O)[C@H](CCCNC(=N)N)NC(=O)[C@H](C)NC(=O)CNC(=O)[C@@H](NC(=O)[C@H](Cc1ccccc1)NC(=O)CNC(=O)CNC(=O)[C@@H](N)Cc1ccccc1)[C@@H](C)O)C(=O)N[C@@H](C)C(=O)N[C@@H](CC(N)=O)C(=O)N[C@@H](CCC(N)=O)C(=O)O [orphanin-fq] | 1.63% | -0.61% | 0.09% | 0.66% | 0.4%
8 | CC1CCN(CC[C@H]2CCCN2S(=O)(=O)c2cccc(O)c2)CC1 | 1.41% | 2.24% | 2.25% | 2.79% | 0.64%
9 | NS(=O)(=O)c1ccc(C(=O)O)cc1 [carzenide] | -1.83% | -0.09% | 0.05% | 2.39% | -0.52%
10 | CN(C(=O)CN1C(=O)COc2cc(Cl)c(Cl)cc21)[C@@H](CN1CCCC1)c1ccc(-c2cccc(C(N)=O)c2)cc1 | -0.51% | 1.04% | 3.9% | 1.88% | 5.93%
11 | CCN1CCN(c2cc(-c3ccc(F)cc3)c3c(n2)CCCCCC3)CC1 [blonanserin] | 3.34% | 2.25% | -2.9% | -0.44% | -3.59%
12 | COc1cccc(-c2cc(F)ccc2[C@H]2Cc3nc(N)nc(C)c3C(=O)N2)n1 | -0.35% | 0.26% | -1.38% | -0.51% | -10.9%
13 | OC[C@H]1NC[C@@H](O)[C@@H](O)[C@@H]1O [1-deoxymannojirimycin] | -5.76% | 0.14% | -0.54% | 1.33% | -0.79%
14 | CC(=O)N[C@@H](CC(C)C)C(=O)O [acetyl-l-leucine] | 1.37% | -0.18% | -0.14% | -1.79% | -0.49%
15 | Nc1cccc2c(=O)[nH][nH]c(=O)c12 [monosodium-alpha-luminol] | -0.8% | 0.14% | -1.27% | -0.92% | 2.06%
16 | O=C(O)c1cc(/N=N/c2ccc(S(=O)(=O)Nc3ccccn3)cc2)ccc1O [sulfasalazine] | -0.13% | -2.23% | -0.23% | -1.38% | 0.47%
17 | CCOC(=O)C1=C(C)NC(C)=C(C(=O)OC)C1c1cccc(Cl)c1Cl (stereo not given) [felodipine] | 1.65% | 3.36% | 5.39% | 4.84% | 1.57%
18 | CCCNS(=O)(=O)Nc1ncnc(OCCOc2ncc(Br)cn2)c1-c1ccc(Br)cc1 [macitentan] | 0.7% | -1.57% | -0.9% | 1.28% | 4.76%
19 | Cc1ccc(NC(=O)c2ccc(CN3CCN(C)CC3)cc2)cc1Nc1nccc(-c2cccnc2)n1 [imatinib] | 2.28% | 1.75% | 5.42% | 7.15% | 20.1% (active)

Row | SMILES | inhibition of SARS-CoV-2 cytopathic effect (1 nM) | inhibition of SARS-CoV-2 cytopathic effect (8.33 nM) | inhibition of SARS-CoV-2 cytopathic effect (100 nM) | inhibition of SARS-CoV-2 cytopathic effect (833.33 nM) | inhibition of SARS-CoV-2 cytopathic effect (10000 nM)
20 | CCC(=O)O[C@]1(C(=O)CO)CC[C@H]2[C@@H]3CCC4=CC(=O)CC[C@]4(C)[C@H]3CC[C@@]21C | 0.99% | 0.06% | -0.33% | 1.21% | 2.45%
21 | CNC(=N)NCCC[C@H](N)C(=O)O [targinine] | -1.27% | 4.65% | 8.19% | 0.16% | 3.97%
22 | Cc1ccc(C(C)C)c(O)c1 [thymol] | 2.55% | -2.55% | -2.75% | -1.48% | -1.32%
23 | CCNCc1cc(C(C)(C)C)c(O)c(C(C)(C)C)c1 | 1.75% | -0.5% | 1.78% | 0.46% | 1.14%
24 | O=C(NC1CCOCC1)c1ccc(-c2cc(-c3c[nH]nc3-c3ccccn3)ccn2)cc1 | 1% | 0.61% | 0.23% | 4.34% | 3.89%
25 | Cc1cnc(-c2cc(N3CCN(C(=O)CCS(C)(=O)=O)CC3)ncc2Cl)c(C)c1 | -1.36% | -0.24% | 0.43% | -2.37% | -0.86%
26 | CS(=O)(=O)c1cc(F)cc2c3c(n(Cc4ccc(Cl)cc4)c12)[C@@H](CC(=O)O)CC3 [laropiprant] | 0.24% | -3% | -0.36% | 1.31% | 2.04%
27 | CCN(CC)CC#CCOC(=O)C(O)(c1ccccc1)C1CCCCC1 (stereo not given) [oxybutynin] | -1.83% | -0.13% | -0.11% | 0.84% | 8.9%
28 | CCCCN(Cc1ccc(C(=O)NO)cc1)C(=O)Nc1ccccc1 [nexturastat-A] | 0.96% | 0.67% | -0.8% | -3.85% | -13.9%
29 | COc1ccc(C(=O)/C(Cc2cc(OC)c(OC)c(OC)c2)=C(\C(=O)O)c2ccc3c(c2)OCO3)cc1 | -2.66% | -0.48% | -0.33% | 1.73% | 17.8% (active)
30 | COc1cc2c(N3CCN(C(=O)Nc4ccc(OC(C)C)cc4)CC3)ncnc2cc1OCCCN1CCCCC1 [tandutinib] | -3.74% | -4.22% | -2.54% | 0.88% | 0.92%
31 | COC(=O)[C@@H](N)CS [mecysteine] | 2.04% | -0.66% | -0.44% | 2.25% | 2.07%
32 | C=CC[C@@H]1/C=C(\C)C[C@H](C)C[C@H](OC)[C@H]2O[C@@](O)(C(=O)C(=O)N3CCCC[C@H]3C(=O)O[C@H](/C(C)=C/[C@@H]3CC[C@@H](O)[C@H](OC)C3)[C@H](C)[C@@H](O)CC1=O)[C@H](C)C[C@@H]2OC [tacrolimus] | 0.97% | 1.42% | 2.56% | 1.67% | 1.14%
33 | C=CCNC(=O)c1cc([N+](=O)[O-])cc2c(=O)[nH]c(Nc3ccc(Cl)c(Cl)c3)nc12 | 0.56% | 4.08% | -1.8% | 9.51% | 1.19%
34 | CCCCc1oc2ccc(NS(C)(=O)=O)cc2c1C(=O)c1ccc(OCCCN(CCCC)CCCC)cc1 [dronedarone] | 3.27% | 1.28% | -0.45% | 4.57% | 29.3% (active)
35 | CN(C)CC(c1ccc(O)cc1)C1(O)CCCCC1 (stereo not given) [desvenlafaxine] | 1.5% | 3.55% | 4.53% | 1.89% | 0.99%
36 | NC(=O)CN1CCCC1=O [piracetam] | 0.23% | -1.52% | 3.28% | -1.35% | -0.57%
37 | NS(=O)(=O)c1cc2c(cc1Cl)NC(C1CC3C=CC1C3)NS2(=O)=O (stereo not given) [cyclothiazide] | 2.43% | 0.31% | 3.55% | -0.08% | -1.44%
38 | CC[N+](C)(CC)CCC[n+]1c(-c2ccccc2)c2cc(N)ccc2c2ccc(N)cc21 [propidium-iodide] | -1.36% | -0.29% | 3.2% | 2.34% | 2.62%
